Assay outcomes from PubChem.
This excerpt belongs to a sample that is enriched for hits.
KDM5B inh: Primary screen for KDM5B Histone Demethylases FDH-coupled qHTS; KDM5B demethylase, FDH-coupled NADH fluorescence (FDH is formaldehyde dehydrogenase); Potency, µM (doses to about 57.7 µM), actives largely listed as inhibitors; 220,000 tested, 2.6% active; AID 1347165, 2019; active = well fitted inhibition curve with a large enough effect; also: nearly all actives have a fitted effect of over 70% in size
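Measured: NADH fluorescence change, 30 min, RT. System: KDM5BΔAP 200 nM final, H3K4me3 peptide, α-KG, Fe(II), ascorbate, NAD⁺ plus FDH, pH 7.5 HEPES. Compounds: titrated, 10 min pre-incubation with enzyme.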
Of the large screens only hits and unclear results are named; the others gave an inactive call.

CCCN(C)c1nccnc1OC1CCN(C(=O)c2ccc(OC)cc2)C1 (configuration not stated)	none
O=c1c(-c2ccc(Cl)cc2)coc2cc(OCCN3CCN(CCO)CC3)ccc12	none
Cc1noc(C)c1-c1cc2c(c(-c3cccc(CO)c3)c1)C(=O)N(C)C2	none
COCCn1c(SCc2nc(-c3ccccc3C)no2)nc2ccsc2c1=O	none
O=c1cc(N2CCOCC2)oc2c(NCc3cnccn3)nccc12	KDM5B inh 35.5µM
COc1ccc(C2(C(=O)N3CC[C@H](CO)[C@H](NC(=O)C4CC4)C3)CC2)cc1	none
CCCCN1CCN(C(=O)c2cnc(-c3ccccc3)nc2-c2ccncc2)CC1	none
CN(C)c1ccc(C(=O)N[C@H]2C[C@@H](c3nc(-c4ccc5ccccc5c4)no3)N(C)C2)cc1	KDM5B inh 35µM
Cc1ccc(S(=O)(=O)N2CCN(CCNC(=O)COc3ccc(C(C)C)cc3)CC2)cc1	none
CCc1ccc(NC(=O)Cn2ccn3nc(-c4ccccc4)c(CO)c3c2=O)cc1	none
O=C(Cn1ccc2ccc(F)cc21)Nc1ccc(CCO)cc1	none
CN1CCN(CN2C(=O)C(O)(CC(=O)c3ccc(Br)s3)c3ccccc32)CC1 (configuration not stated)	none
Cc1cn2nc(C(=O)Nc3ccc(F)cc3C)cc2c(N2CCSCC2)n1	KDM5B inh 25µM
CCOc1cccc(NC(=O)c2ccccc2)c1	none
O=C(NC1CC1)c1ccc2nnc(-c3ccc(F)cc3)n2c1	KDM5B inh 126µM
CCOCCNC(=O)c1c(C)noc1-c1ccc(OC)cc1	none
CN(C)c1ccc(CN2CCC3(CC2)C(=NC2CCCCC2)NC(=O)N3c2cc(F)cc(F)c2)cc1	none
CC(C)(C)CC(=O)Nc1cnc(-c2ccc(Cl)cc2)nc1	none
Cc1ccc(NC(=O)N[C@@H](Cc2ccccc2)C(=O)N2CCCOCCNC(=O)CC2)cc1C	none
COc1ccc(-c2cc3c(=O)n(CCNC(=O)c4ccc(OC)nc4)ccn3n2)cc1	KDM5B inh 11.2µM
COc1ccc(-c2noc(CNC(=O)c3cnn(C(C)C)c3)n2)cc1OC	none
CN(C)c1cccc(Oc2nnnn2[C@H]2CO[C@H]3[C@@H]2OC[C@@H]3NC(=O)Nc2ccc(Oc3ccccc3)cc2)c1	none
c1coc(-c2ccnc(N[C@H]3CO[C@H]4[C@@H]3OC[C@@H]4NCC3CCCCC3)n2)c1	KDM5B inh 32µM
COc1ccccc1C(=O)NCCc1c[nH]c2ccccc12	none
COc1cc(OC)cc(-c2onc(C)c2C(=O)NCCOc2ccccc2)c1	none
COC(CNc1nc(-c2ccccn2)nc2c1c(C)nn2C)c1cccs1 (configuration not stated)	KDM5B inh 28µM
CCNc1c(NS(=O)(=O)c2c(C)noc2C)c(=O)oc2ccccc12	none
COCCN1Cc2ccc(Nc3ccc(OC)cc3)nc2C(C)(C(=O)NC2COC2)C1 (configuration not stated)	none
Nn1nc(-c2ccccc2)nc1-c1ccccc1	none
COc1ccc2[nH]c(C(=O)N3C[C@@H](CO)[C@H](c4ccncc4)C3)cc2c1	KDM5B inh 31.6µM
O=[N+]([O-])c1ccc(-c2nc(N3CCCCCC3)c3ccccc3n2)cc1	none
O=C(NCCc1cccc2cccnc12)N1CCC(n2cccc2)CC1	none
Cc1cc(NC(=O)Cc2ccc(Cl)cc2Cl)n(CCC#N)n1	none
COc1ccc(C(=O)Nc2ccc(N3CCCCC3)cc2)cc1S(=O)(=O)NC1CC1	none
CN1CCC(N[C@H]2C[C@@H](Cc3cc(-c4ccccc4)on3)C2(C)C)CC1	none
Cc1ccc(-c2cc3c(=O)n(CC(O)c4ccc(C)c(C)c4)ccn3n2)c(C)c1 (configuration not stated)	KDM5B inh 35.5µM
Cc1ccc(NC(=O)Cn2ccn3nc(-c4ccccc4)c(CO)c3c2=O)cc1	none
CC(C)N(Cc1ccc(C(N)=O)cc1)C1CC1	none
COc1cc(C(=O)/C=C/c2cccs2)ccc1OCC(=O)O	none
CCc1c(C)sc(NC(=O)C2CC2c2ccccc2)c1C#N (configuration not stated)	none
COc1ccccc1-c1cc(NCCc2ccccn2)c2onc(C)c2n1	none
O=C(/C(=C/c1ccc(Cl)cc1)c1nc2ccccc2o1)c1ccccc1	none
O=C(COc1cccc(-c2nnc3n2CCCC3)c1)NCc1ccc(F)cc1	none
Cc1ncsc1CN1CCCCCCNC(=O)[C@@H]2C[C@@H](C(=O)N3CCc4ccccc4C3)C[C@@H]21	none
CC(C)CN1C(=O)c2cccn2CC1C(=O)NCCN1CCCCC1 (configuration not stated)	none
COc1ccc(C(=O)Nc2ccc(-c3noc([C@@H]4CCCN4Cc4ccc(F)c(F)c4)n3)cn2)cc1	KDM5B inh 28µM
COc1ccc(Cl)cc1NC(=O)CCC1CCCN(c2ccc(C(F)(F)F)cn2)C1 (configuration not stated)	KDM5B inh 28µM
CN(C)C[C@@H]1CN(S(C)(=O)=O)C[C@H]1NC(=O)c1ccc(F)c(F)c1	none
CN(C)C(=O)c1ccc(NC(=O)Cn2nc(-c3ccc(Cl)cc3)c3ccccc3c2=O)cc1	none
COCC(=O)N1CCc2nc(-c3ccccc3)nc(-c3ccc(OC)cc3)c2C1	KDM5B inh 22.4µM
